Results from PubChem BioAssay (NCATS).
Inconclusive results are not listed. Calls of active or inactive are those of the source. The call rests on the fitted dose curve; in most records, active means well fitted inhibition curve with a large enough effect; inconclusive means small, poorly fitted or top-dose-only effect; inactive means flat fitted curve, though single readings scatter.

Experiments:
[1] = qHTS profiling for inhibitors of Plasmodium falciparum proliferation (AID 504749);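 further: 0% = DMSO vehicle and full inhibition = artemisinin control; nearly all actives have a fitted effect of over 60% in size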; conditions: P. falciparum in erythrocytes, SYBR Green DNA, 72 h, at 28.7 µM (top of the series)
Method in brief: (§1)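 Three-day growth assay of blood-stage parasites in erythrocytes (0.3% parasitemia, 2.5% hematocrit) at 37 C, 5% CO2, quantified by SYBR Green DNA staining after overnight detergent lysis.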

[2] = tested on: 3D7; assay: as above; conditions: P. falciparum in erythrocytes, SYBR Green DNA, 72 h; series mostly up to 28.7 µM
Method in brief: as §1

[3] = tested on: 7G8; assay: as above; conditions: P. falciparum in erythrocytes, SYBR Green DNA, 72 h; series mostly up to 28.7 µM
Method in brief: as §1

[4] = tested on: AA1029; assay: as above; conditions: P. falciparum in erythrocytes, SYBR Green DNA, 72 h; series mostly up to 28.7 µM
Method in brief: as §1

[5] = tested on: AS120; assay: as above; conditions: P. falciparum in erythrocytes, SYBR Green DNA, 72 h; series mostly up to 28.7 µM
Method in brief: as §1

[6] = tested on: ATS189; assay: as above; conditions: P. falciparum in erythrocytes, SYBR Green DNA, 72 h; series mostly up to 28.7 µM
Method in brief: as §1

[7] = tested on: ATS95; assay: as above; conditions: P. falciparum in erythrocytes, SYBR Green DNA, 72 h; series mostly up to 28.7 µM
Method in brief: as §1

[8] = tested on: C2A; assay: as above; conditions: P. falciparum in erythrocytes, SYBR Green DNA, 72 h; series mostly up to 28.7 µM
Method in brief: as §1

[9] = tested on: CP185; assay: as above; conditions: P. falciparum in erythrocytes, SYBR Green DNA, 72 h; series mostly up to 28.7 µM
Method in brief: as §1

[10] = tested on: CP191; assay: as above; conditions: P. falciparum in erythrocytes, SYBR Green DNA, 72 h; series mostly up to 28.7 µM
Method in brief: as §1

[11] = tested on: CP192; assay: as above; conditions: P. falciparum in erythrocytes, SYBR Green DNA, 72 h; series mostly up to 28.7 µM
Method in brief: as §1

[12] = tested on: CP194; assay: as above; conditions: P. falciparum in erythrocytes, SYBR Green DNA, 72 h; series mostly up to 28.7 µM
Method in brief: as §1

[13] = tested on: CP201; assay: as above; conditions: P. falciparum in erythrocytes, SYBR Green DNA, 72 h; series mostly up to 28.7 µM
Method in brief: as §1

[14] = tested on: CP203; assay: as above; conditions: P. falciparum in erythrocytes, SYBR Green DNA, 72 h; series mostly up to 28.7 µM
Method in brief: as §1

[15] = tested on: CP211; assay: as above; conditions: P. falciparum in erythrocytes, SYBR Green DNA, 72 h; series mostly up to 28.7 µM
Method in brief: as §1

[16] = tested on: CP215; assay: as above; conditions: P. falciparum in erythrocytes, SYBR Green DNA, 72 h; series mostly up to 28.7 µM
Method in brief: as §1

[17] = tested on: CP217; assay: as above; conditions: P. falciparum in erythrocytes, SYBR Green DNA, 72 h; series mostly up to 28.7 µM
Method in brief: as §1

[18] = tested on: CP237; assay: as above; conditions: P. falciparum in erythrocytes, SYBR Green DNA, 72 h; series mostly up to 28.7 µM
Method in brief: as §1

[19] = tested on: CP238; assay: as above; conditions: P. falciparum in erythrocytes, SYBR Green DNA, 72 h; series mostly up to 28.7 µM
Method in brief: as §1

Cn1c([N+](=O)[O-])cnc1COC(N)=O
inactive: activity, negative = inhibition ([1]; parasite line A) 5.14% | activity, negative = inhibition ([1]; parasite line B) 3.75% | Potency [2] | Potency [3] | Potency [4] | Potency [5] | Potency [6] | Potency [7] | Potency [8] | Potency [9] | outcome [10] | outcome [11] | outcome [12] | outcome [13] | Potency [14] | outcome [15] | Potency [16] | outcome [17] | Potency [18] | Potency [19]

Cc1cccc(C(=O)O)c1O
inactive: activity, negative = inhibition ([1]; parasite line A) 14.5% | activity, negative = inhibition ([1]; parasite line B) 2.46% | Potency [2] | Potency [3] | Potency [4] | Potency [5] | Potency [6] | Potency [7] | Potency [8] | Potency [9] | outcome [10] | outcome [11] | outcome [12] | outcome [13] | Potency [14] | outcome [15] | Potency [16] | outcome [17] | Potency [18] | Potency [19]

CCCCCCCCCCCCCCCCC(C(=O)O)C(O)(CC(=O)O)C(=O)O (stereo not given)
inactive: activity, negative = inhibition ([1]; parasite line A) 13.1% | activity, negative = inhibition ([1]; parasite line B) 1.49% | Potency [2] | Potency [3] | Potency [4] | Potency [5] | Potency [6] | Potency [7] | Potency [8] | Potency [9] | outcome [10] | outcome [11] | outcome [12] | outcome [13] | Potency [14] | outcome [15] | Potency [16] | outcome [17] | Potency [18] | Potency [19]

Cc1c(NC(C)C)c(=O)n(-c2ccccc2)n1C
inactive: activity, negative = inhibition ([1]; parasite line A) 8.37% | activity, negative = inhibition ([1]; parasite line B) 23.5% | Potency [2] | Potency [3] | Potency [4] | Potency [5] | Potency [6] | Potency [7] | Potency [8] | Potency [9] | outcome [10] | outcome [11] | outcome [12] | outcome [13] | Potency [14] | outcome [15] | Potency [16] | outcome [17] | Potency [18] | Potency [19]

O=C(CCBr)N1CCN(C(=O)CCBr)CC1
inactive: activity, negative = inhibition ([1]; parasite line A) 10% | activity, negative = inhibition ([1]; parasite line B) -0.0848% | Potency [2] | Potency [3] | Potency [4] | Potency [5] | Potency [6] | Potency [7] | Potency [8] | Potency [9] | outcome [10] | outcome [11] | outcome [12] | outcome [13] | Potency [14] | outcome [15] | Potency [16] | outcome [17] | Potency [18] | Potency [19]

O=C(O)CCCc1ccccc1
inactive: activity, negative = inhibition ([1]; parasite line A) 3.34% | activity, negative = inhibition ([1]; parasite line B) -0.114% | Potency [2] | Potency [3] | Potency [4] | Potency [5] | Potency [6] | Potency [7] | Potency [8] | Potency [9] | outcome [10] | outcome [11] | outcome [12] | outcome [13] | Potency [14] | outcome [15] | Potency [16] | outcome [17] | Potency [18] | Potency [19]

CCOC(=O)c1cccnc1
inactive: activity, negative = inhibition ([1]; parasite line A) 7.9% | activity, negative = inhibition ([1]; parasite line B) 13.9% | Potency [2] | Potency [3] | Potency [4] | Potency [5] | Potency [6] | Potency [7] | Potency [8] | Potency [9] | outcome [10] | outcome [11] | outcome [12] | outcome [13] | Potency [14] | outcome [15] | Potency [16] | outcome [17] | Potency [18] | Potency [19]

C[N+](C)(C)CC[N+]1(C)Cc2c(Cl)c(Cl)c(Cl)c(Cl)c2C1
inactive: activity, negative = inhibition ([1]; parasite line A) 5.09% | activity, negative = inhibition ([1]; parasite line B) 9.42% | Potency [2] | Potency [3] | Potency [4] | Potency [5] | Potency [6] | Potency [7] | Potency [8] | Potency [9] | outcome [10] | outcome [11] | outcome [12] | outcome [13] | Potency [14] | outcome [15] | Potency [16] | outcome [17] | Potency [18] | Potency [19]

COC(=O)c1ccc(O)cc1
inactive: activity, negative = inhibition ([1]; parasite line A) 3.79% | activity, negative = inhibition ([1]; parasite line B) 9.44% | Potency [2] | Potency [3] | Potency [4] | Potency [5] | Potency [6] | Potency [7] | Potency [8] | Potency [9] | outcome [10] | outcome [11] | outcome [12] | outcome [13] | Potency [14] | outcome [15] | Potency [16] | outcome [17] | Potency [18] | Potency [19]

O=C(O)CCC(=O)O
inactive: activity, negative = inhibition ([1]; parasite line A) 10.3% | activity, negative = inhibition ([1]; parasite line B) 13.7% | Potency [2] | Potency [3] | Potency [4] | Potency [5] | Potency [6] | Potency [7] | Potency [8] | Potency [9] | outcome [10] | outcome [11] | outcome [12] | outcome [13] | Potency [14] | outcome [15] | Potency [16] | outcome [17] | Potency [18] | Potency [19]
